# Test results as given in PubChem BioAssay.
# “And” between values parts separate entries of the source, which are not always exact repeats. Equal values may be shown once. A number with no mark means an inactive call. The source made the active and inactive calls.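 The calls were made as follows: active = growth inhibition above 50% at the single 2 µM test dose, taken to imply half-maximal potency below 2 µM; inactive = the rest.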
# Assay: antimalarial activity against Dd2 strain (AID 2302);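 also: 0% = DMSO untreated growth and 100% = chloroquine plus artemisinin killed control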
# Conditions: P. falciparum Dd2 in RBCs, LDH growth readout, 72 h; at 2 µM; stronger effect = higher value
row,SMILES,growth inhibition
1,CC(C)c1ccc(CN2CCCCC(NC(=O)c3cc(-c4ccccc4Cl)cs3)C2)cc1 (stereo not given),64% (active)
2,Cc1cccc2[nH]c(-c3cccc(-c4cccc(CNCCCN5CCCC5=O)c4)c3)nc12,76% (active)
3,O=C(Nc1cccc(-c2cccc(-c3nc4ccccc4[nH]3)c2)c1)N[C@@H]1C[C@H]1c1ccccc1,22% and 27%
4,O=C1C(c2ccccc2)=C(Nc2cc(Cl)cc(Cl)c2)c2ccccc21,94% (active)
5,O=C(NC1CC1)c1ccc(Cn2c(SCc3cccc(Cl)c3)nc3ccccc3c2=O)cc1,70% (active)
6,COc1ccc2nc(C)cc(NN=Cc3ccccc3Cl)c2c1,100% (active)
7,Clc1ccc2c(NCCNc3ccnc4cc(Cl)ccc34)ccnc2c1,96% (active)
8,O=C(Nc1cccc(CN2CCN(Cc3ccc(O)cc3)CC2)c1)c1ccc(Cl)c(Cl)c1,95% (active)
9,Cc1[nH]c(C)c(-c2ccc(CCc3ccc(N)cc3)cc2)c(=O)c1Cl,97% (active)
10,CC(CNC(=O)c1cc2c(Cl)cc(Cl)cc2[nH]1)CNc1cc(=O)c2ccccc2[nH]1 (stereo not given),11%
11,C=C[C@H]1CN(CCCCCCC)CC[C@H]1CCN(C)c1ccnc2ccc(OC)cc12,93% (active)
12,Fc1ccc2ncc(Cl)c(CCN3CCC(NCc4cc5c(cn4)OCCO5)CC3)c2c1,20%
13,CC(C)(C)c1ccc(N2C(N)=NC(N)=NC2(C)C)cc1,-2%
14,CCN(CC(C)O)C(=O)c1ccc(-c2ccc(-c3nc4c(C)cccc4[nH]3)cc2)cc1 (stereo not given),13%
15,CN1CCC(C(=O)Nc2ccc(-c3cccc(-c4nc5ccc(C(F)(F)F)cc5[nH]4)c3)cc2)CC1,97% (active)
16,O=C1C(c2ccccc2)=C(Nc2ccc(Cl)cc2)c2ccccc21,59% (active)
17,Cc1cc(O)c(-c2cc(C(=O)Nc3cccnc3)[nH]n2)cc1C,97% (active)
18,CCCC(C)Nc1nc(C)cc(N[C@@H](CC(C)C)C(=O)NCc2ccc(C)cc2)n1 (stereo not given in full),51% (active)
19,O=C(NC1CC1)c1cnc(N2CCCC(c3ccccc3)C2)c(Cl)c1 (stereo not given),94% (active)
20,CCCCSc1c(CNCCCCCCNCc2ccc3ccccc3c2SCCCC)ccc2ccccc12,62% (active)

row,SMILES,growth inhibition
1,Cc1cccc2[nH]c(-c3ccc(-c4cccc(NC(=O)NCc5cccc(F)c5)c4)cc3)nc12,5%
2,COc1ccc(CN(C)CCCSc2ccc(NC(=O)c3cccc4c(=O)cc(-c5ccccc5)[nH]c34)cc2)cc1OC,94% (active)
3,O=C(/C=C/c1ccc(Cl)c(Cl)c1)NCCCCCN1CCCN(C(=O)Nc2cccc(F)c2)CC1,4%
4,NC(=O)COc1cccc2c1CCN(CCN1CCC(NC(=O)c3ccc(-c4ccc(Cl)cc4)cc3)CC1)C2,6%
5,CN1CCC(NCc2cccc(-c3cccc(-c4nc5ccc(C(F)(F)F)cc5[nH]4)c3)c2)CC1,101% (active)
6,Cn1ncc2c3c(CCN4CCC(NCc5cc6c(cn5)OCCO6)CC4)c(Cl)cnc3ccc21,34%
7,CC1(C)N=C(N)N=C(N)N1c1ccc2ccccc2c1,-1%
8,O=C(Nc1cc(Cl)ccc1O)c1ccc(Oc2ccc(C(=O)Nc3cc(Cl)ccc3O)cc2)cc1,91% (active)
9,FC(F)(F)c1cccc(CNCCCCCNCc2ccc(Cl)cc2)c1,15%
10,CC(C)(C)c1ccc(CN2CCC(NC(=O)c3ccc(-c4ccccc4Cl)s3)CC2)cc1,29%
11,CCc1cc2c(N)nc(N)nc2nc1-c1ccccc1,-1%
12,COc1ccc(CNCc2ccc(F)cc2)cc1-c1ccc(OC)c(S(=O)(=O)NCCN2CCCC2)c1,88% (active)
13,O=C(NCCc1ccc(Cl)c(Cl)c1)c1ccc(CNC(=O)c2ccc(O)c(-c3ccc(Cl)c(Cl)c3)c2)cc1,3%
14,CCc1cn2c3c(cc(C(=O)N[C@@H](Cc4cc(F)cc(F)c4)[C@H](O)CNC4CC4)cc13)N(C)S(=O)(=O)CC2,99% (active)
15,O=C(NCCCCN1CC[C@@H]2c3cccc(O)c3CC[C@H]21)c1ccc(-c2ccccc2)cc1,50% (active)
16,CS(=O)(=O)c1ccc(CNCc2cccc(-c3cccc(-c4nc5ccc(F)cc5[nH]4)c3)c2)cc1,84% (active)
17,COc1cccc(CNC(=O)c2cnc(N3CCN(c4ccncc4)CC3)c(Cl)c2)c1,12%
18,O=C(Cc1cnc[nH]1)Nc1ccc(-c2cccc(-c3nc4ccc(F)cc4[nH]3)c2)cc1,70% (active)
19,FC(F)(F)c1ccc2nccc(NN=Cc3ccc(Cl)cc3)c2c1,53% (active)
20,O=C(NCCCCN1CCC(c2ccc(OC(F)(F)F)cc2)CC1)c1ccc(NC(=O)c2ccc(Cl)cc2)cc1,98% (active)
